PubChem BioAssay
Records with an inconclusive call do not appear.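 How the source made its calls, unless noted: active means viability increase at or above a cutoff of the median across tested compounds plus 3 SD (cut at about 8.5% in these data, passing the limit was not always enough); inconclusive means some gains above the cutoff, reason not given; inactive means the rest.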

Assays:
[1] = OD615 S. cerevisiae growth inhibition, permissive medium, pilot counter-assay, permissive growth control for S. cerevisiae lifespan shortening project (AID 705;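 active means growth inhibition above 25% in both replicates, a cutoff set 3 SD above the mean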); conditions: OD615, 24 h, at 10 µM, stronger effect = higher value
[2] = Restrictive medium S. cerevisiae growth inhibition, OD615, pilot screen of yeast lifespan reduction project, restrictive growth control (AID 706;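 active means growth inhibition above a set limit, 3 SD over mean compound inhibition, in both replicates, cut at about 43% in these data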;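 further: modified DeaD lifespan yeast strain shifted to restrictive glucose medium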); conditions: OD615, 48 h, at 10 µM, stronger effect = higher value
[3] = viability gain of MRP-1-high H69AR cells under doxorubicin, pilot screen, MRP-1 activator project, CellTiter-Glo, duplicate (AID 807); conditions: H69AR viability with doxorubicin, CellTiter-Glo luminescence; at 10 µM; stronger effect = higher value;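 further: compound pretreatment 18-22 h then 72 h combined with doxorubicin; 0% = doxorubicin alone and 100% = vehicle without doxorubicin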
[4] = growth suppression of beta-catenin knockout HCT116, pilot screen, human colon tumor cells (AID 823;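 active means cell viability at or below a set limit in both duplicate runs, the limit being the all-compound median minus 4 SD, cut at about 23% in these data, passing the limit was not always enough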;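 further: 0% = wells killed by 20 µM Hyamine and 100% = untreated DMSO cell wells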); conditions: CellTiter-Glo, 60 h, at 10 µM, stronger effect = lower value
[5] = growth suppression of PTEN-deleted HCT116, pilot screen, cell-based, HCT116 clonal line, CellTiter-Glo (AID 824;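 active means viability at or below 27.92% in each of two runs, the all-compound median minus 4 SD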;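 further: 0% = 20 µM Hyamine control and 100% = vehicle cell control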); conditions: 60 h, at 10 µM, stronger effect = lower value
[6] = RAM signaling pathway blockade in yeast – S. cerevisiae, Pdr1DBD-CYC8 efflux-inhibited sensitized strain, primary screen (AID 1298;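 active means RAM network inhibition above 8.4% in each of two replicates, 3 SD over the compound average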;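 further: 0% = DMSO untreated cells without growth and 100% = 10 µM 1-NA-PP1 full growth; higher means more yeast growth rescued from 5-FOA killing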); conditions: S. cerevisiae cbk1-as DSE1-URA3 strain, 5-FOA growth OD615, 2 d; at 50 µM; stronger effect = higher value

CCSC(C)CC1C/C(=N/O)c2c(CC)noc2C1 (centres undefined)
inactive: growth inhibition [1] -0.005% | growth inhibition [2] -4.39% | viability increase [3] 5.22% | viability [4] 93.6% | viability [5] 94.2% | RAM network inhibition [6] 0.17%

CC(Sc1nc(N2CCOCC2)nc(N2CCOCC2)n1)C(=O)Nc1ccccc1 (centres undefined)
inactive: growth inhibition [1] -18.4% | growth inhibition [2] -21.2% | viability increase [3] -1.56% | viability [4] 95.5% | viability [5] 93.2% | RAM network inhibition [6] 5.6%

O=C(Nc1ccccc1-c1nc2ccccc2s1)c1ccco1
inactive: growth inhibition [1] -6.38% | growth inhibition [2] -20.9% | viability increase [3] -5.19% | viability [4] 74.7% | viability [5] 61.9% | RAM network inhibition [6] 6.4%

O=C(Cn1c(=O)oc2cc(S(=O)(=O)N3CCCC3)ccc21)NC1CCCc2ccccc21 (centres undefined)
inactive: growth inhibition [1] -5.83% | growth inhibition [2] -9.71% | viability increase [3] -0.88% | viability [4] 97% | viability [5] 79.4% | RAM network inhibition [6] 10.3%

COc1ccc(-n2c(SCC(=O)Nc3ccc4c(c3)OCO4)nc3c(c2=O)SCC3)cc1
inactive: growth inhibition [1] -15.7% | growth inhibition [2] -12.5% | viability increase [3] -2.51% | viability [4] 98.2% | viability [5] 81.2% | RAM network inhibition [6] 8.27%

CCC(C(=O)N1CCN(c2cccc(Cl)c2)CC1)c1ccccc1 (centres undefined)
inactive: growth inhibition [1] 1.93% | growth inhibition [2] -5.71% | viability increase [3] -4.98% | viability [4] 57.7% | viability [5] 63% | RAM network inhibition [6] 8.74%

COc1ccc(C2C(C(C)=O)=C(O)C(=O)N2CCN(C)C)cc1OC (centres undefined)
inactive: growth inhibition [1] -17.7% | growth inhibition [2] -12.3% | viability increase [3] 0.21% | viability [4] 92.6% | viability [5] 96.9% | RAM network inhibition [6] 1.99%

Cn1c(=O)c2nnn(/N=C(\c3ccccc3)C3CC3)c2n(C)c1=O
inactive: growth inhibition [1] -11.4% | growth inhibition [2] -15% | viability increase [3] -1.2% | viability [4] 103% | viability [5] 98.7% | RAM network inhibition [6] 2.84%

Cc1ccc(NC(=O)CSc2nnc(Cn3c(=O)sc4ccccc43)n2C)cc1
inactive: growth inhibition [1] -5.8% | growth inhibition [2] -12.1% | viability increase [3] -1.58% | viability [4] 93.6% | viability [5] 96.4% | RAM network inhibition [6] 8.73%

CCOC(=O)C1CCN(S(=O)(=O)C(F)(F)c2nc3ccccc3s2)CC1
inactive: growth inhibition [1] -10.6% | growth inhibition [2] -6.5% | viability increase [3] -2.27% | viability [4] 82.2% | viability [5] 87.5% | RAM network inhibition [6] 5.28%

C#CCSc1nnc(-c2c[nH]c3ccccc23)n1C
inactive: growth inhibition [1] 0.22% | growth inhibition [2] 8.42% | viability increase [3] -2.77% | viability [4] 98.3% | viability [5] 93.5% | RAM network inhibition [6] -0.92%

CN1C(=O)c2cccc(NC(=O)CCc3ccccc3)c2C1=O
inactive: growth inhibition [1] -6.67% | growth inhibition [2] 1.67% | viability increase [3] 0.13% | viability [4] 99% | viability [5] 93% | RAM network inhibition [6] 1.84%

C=CCn1c(SCC(=O)c2cccs2)nc2sc(CC)cc2c1=O
inactive: growth inhibition [1] -5.62% | growth inhibition [2] 5.1% | viability increase [3] -1.39% | viability [4] 76.8% | viability [5] 83.3% | RAM network inhibition [6] 7.45%

Cn1c(Cn2c(=O)sc3ccccc32)nnc1SCC(=O)Nc1ccccc1
inactive: growth inhibition [1] -7.53% | growth inhibition [2] -2.15% | viability increase [3] -1.41% | viability [4] 99.5% | viability [5] 98.1% | RAM network inhibition [6] 13%

Cc1ccc(Nc2ncnc3nc[nH]c23)cc1Cl
inactive: growth inhibition [1] 1.92% | growth inhibition [2] 31.3% | viability increase [3] -1.76% | viability [4] 105% | viability [5] 90.8% | RAM network inhibition [6] 4.7%

CCn1c(=O)c2cc(C(=O)Nc3cc(C)on3)sc2c2ccccc21
inactive: growth inhibition [1] -16.6% | growth inhibition [2] -25.2% | viability increase [3] -6.36% | viability [4] 92.1% | viability [5] 71.5% | RAM network inhibition [6] 4.19%

COC(=O)c1nnc(-c2ccccc2)c(-c2ccccc2)n1
inactive: growth inhibition [1] -20.7% | growth inhibition [2] -24.7% | viability increase [3] -1.82% | viability [4] 104% | viability [5] 99.5% | RAM network inhibition [6] 9.17%

CS(=O)(=O)c1ccc2nc(NC(=O)Cc3ccccc3)sc2c1
inactive: growth inhibition [1] -10.9% | growth inhibition [2] -4.83% | viability increase [3] -4.98% | viability [4] 91.5% | viability [5] 96.3% | RAM network inhibition [6] 3.94%

Cc1cc2cc(CNC(=O)C3CCCC3)ccc2n1C
inactive: growth inhibition [1] -3.94% | growth inhibition [2] -10.2% | viability increase [3] 0.45% | viability [4] 103% | viability [5] 91% | RAM network inhibition [6] 2.97%
